The nature of assay [1]: qHTS assay to identify small molecule agonists of the sonic hedgehog signaling (Shh) pathway (AID 1259368; calls by dose curve;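 note: NIH/3T3-derived 3T3Gli1-Luc cells carrying a stable Gli1-driven firefly luciferase reporter; series mostly up to about 92 µM; nearly all actives have a fitted effect of over 15% in size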). In short, it runs like this:
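A Gli1 transcriptional response element controlled firefly luciferase in 3T3Gli1-Luc cells. Compounds and a positive control were added 4 hr after plating, and cells were incubated a further 24 hr at 37 C before luminescence detection.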

Assay [2] can be described thus: qHTS assay to identify small molecule agonists of the androgen receptor (AR) signaling pathway in the presence of an antagonist - cell viability counter screen (AID 1259379).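 Note: MDA-kb2 human breast cancer cells carrying an MMTV luciferase reporter; series mostly up to about 92 µM; nearly all actives have a fitted effect of over 25% in size.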 In a few lines:
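Seed MDA-kb2 at 3,000 cells/well; incubate 5 hr, 37C, 0% CO2. Add nilutamide to 3.0uM final, then pin compounds at 15 concentrations. Incubate 16 hr. Add CellTiter-Fluor at 15 hr, read fluorescence after 1 hr.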

Assay [3] is described as follows: qHTS assay to identify small molecule agonists of the estrogen receptor beta (ER-beta) signaling pathway - cell viability counter screen (AID 1259380). Note: nearly all actives have a fitted effect of over 30% in size. Note: potency is the fitted concentration of half-maximal effect. In short, it runs like this:
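CellTiter-Glo read, 30 min RT, same wells as bla assay; cells ER-beta-UAS-bla HEK293T; 16 hr compound, 37C; medium 2% charcoal-stripped FBS.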

For assay [4], the target named is Androgen receptor (Homo sapiens) (UniProt P10275). The assay is described as follows: qHTS assay to identify small molecule agonists of the androgen receptor (AR) signaling pathway in the presence of an antagonist (AID 1259381; calls by dose curve; note: nearly all actives have a fitted effect of over 15% in size). In short, it runs like this: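 Test compounds at 15 concentrations were incubated for 16hr with MDA-kb2 reporter cells in presence of 3.0uM nilutamide (final). Signal: ONE-Glo luciferase luminescence.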

Assay [5] can be described thus: qHTS assay to identify small molecule antagonists of the estrogen receptor beta (ER-beta) signaling pathway - cell viability counter screen (AID 1259382). Note: series mostly up to about 92 µM; nearly all actives have a fitted effect of over 55% in size. In a few lines: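 In this multiplexed counter screen, cells were seeded at 2,000 per well in medium with 2% charcoal-stripped FBS and incubated 6 hr before compound and 1nM final E2 were added. Sixteen hours later, ATP-based luminescence reported viability.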

In assay [6] the target is Estrogen receptor (Homo sapiens) (UniProt P03372). The assay is described as follows: qHTS assay to identify small molecule agonists of the estrogen receptor alpha (ER-alpha) signaling pathway in the presence of an antagonist (AID 1259383; calls by dose curve; note: top concentration of the series differs between compounds; nearly all actives have a fitted effect of over 15% in size). In short, it runs like this: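 Stably transfected VM7Luc4E2 reporter cells, kept 5 days in charcoal-stripped serum, received ICI-182,780 at 10.0nM final before compound addition. Following 22hr incubation at 37C and 5% CO2, luciferase signal was read by luminescence.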

The nature of assay [7]: qHTS assay to identify small molecule agonists or antagonists of the thyroid stimulating hormone receptor (TSHR) signaling pathway - wild type cell line counter screen (AID 1259384; calls by dose curve). In short, it runs like this: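 Wild-type HEK293 cells were plated 18 h at 37 C/5% CO2, pin-dosed with compound plus Ro20-1724 medium, held 30 min at room temperature, then given cAMP-d2 and anti-cAMP-cryptate; fluorescence was read after 1 h. Fifteen concentrations, triplicate.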

Assay [8] addresses Thyrotropin receptor (Homo sapiens) (UniProt P16473). The assay is described as follows: qHTS assay to identify small molecule antagonists of the thyroid stimulating hormone receptor (TSHR) signaling pathway (AID 1259385; calls by dose curve; note: nearly all actives have a fitted effect of over 20% in size). In short, it runs like this: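 TSHR-HEK293 cells were plated and held 18 h at 37C/5% CO2, then given compound plus Ro20-1724 and stimulated with TSH at 1.5 ng/mL final. After 30 min at room temperature, cAMP was detected with cAMP-d2/anti-cAMP-cryptate (1 h) by fluorescence.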

A short description of assay [9]: qHTS assay to identify small molecule agonists of the estrogen receptor alpha (ER-alpha) signaling pathway in the presence of an antagonist - cell viability counter screen (AID 1259386).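 Note: series mostly up to about 92 µM; cells exposed to compounds for 22 h at 37 °C before the viability read; nearly all actives have a fitted effect of over 30% in size.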 In short, it runs like this: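 Viability counter screen using VM7Luc4E2 (full-length ER-alpha, four ERE-luciferase). The cells were treated with compounds alongside ICI-182,780 10.0nM for 22hr, and live-cell protease fluorescence was quantified with CellTiter-Fluor.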

Assay [10] concerns the target Progesterone receptor (Homo sapiens) (UniProt P06401). The assay is described as follows: qHTS assay to identify small molecule agonists of the progesterone receptor (PR) signaling pathway (AID 1346784; calls by dose curve; note: nearly all actives have a fitted effect of over 30% in size). In a few lines:
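Fluorescence from LiveBLAzer B/G FRET substrate cleavage (2 hr, RT) reported PR activation in PR-UAS-bla HEK 293T cells treated 16 hr at 37C/5% CO2 with compounds; medium contained 2% charcoal-stripped FBS.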

Assay [11] shares this target. The assay is described as follows: qHTS assay to identify small molecule antagonists of the progesterone receptor (PR) signaling pathway (AID 1346795; active = well fitted inhibition curve with a large enough effect in the signal ratio in the repeat runs, not every such curve was filed as active; the % refers to the signal ratio; note: potency is the fitted concentration of half-maximal effect). In a few lines: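 Fluorescence intensity measured 2 hr after adding beta-lactamase FRET substrate to PR-UAS-bla HEK293T cells that had been co-treated 16 hr with compound and 1 nM R5020 (final concentration) in 2% charcoal-stripped FBS.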

The nature of assay [12]: qHTS assay to identify small molecule antagonists of the progesterone receptor (PR) signaling pathway - cell viability counter screen (AID 1346798). Note: series mostly up to about 92 µM; nearly all actives have a fitted effect of over 50% in size. In short, it runs like this:
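CellTiter-Glo luminescence; PR-UAS-bla HEK293T, 3,000 cells/well; compound + R5020, 16 hr, 37C/5% CO2; 30 min RT before read.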

The nature of assay [13]: qHTS assay to identify small molecule antagonists of the TGF-beta/Smad signaling pathway - cell viability counter screen (AID 1346824). Note: nearly all actives have a fitted effect of over 50% in size. In a few lines:
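SBE-bla HEK 293T cells were plated overnight at 37 C, then given compounds in DMSO plus TGF-beta1 (added as 0.25 ng/mL solution) for 5 hr. After the bla read, CellTiter-Glo was added to the same wells and luminescence read after 30 min at room temperature.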

Assay [14] is described as follows: qHTS assay to identify small molecule agonists of the TGF-beta/Smad signaling pathway - cell viability counter screen (AID 1346829). Note: top concentration of the series differs between compounds; nearly all actives have a fitted effect of over 45% in size. In a few lines:
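SBE-bla HEK 293T cells plated overnight, compound exposure 5 hr at 37 C. Viability read in the same wells by CellTiter-Glo luminescence after 30 min at room temperature, following the beta-lactamase read.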

Assay [15] is described as follows: qHTS assay to identify small molecule agonists of the TGF-beta/Smad signaling pathway (AID 1346859; active = well fitted activation curve with a large enough effect in the signal ratio in the repeat runs, not every such curve was filed as active; the % refers to the signal ratio; note: series mostly up to about 77 µM). In a few lines: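 After overnight seeding, SBE-bla HEK 293T cells are dosed with compounds in DMSO and kept 5 hr at 37 C, 5% CO2. LiveBLAzer-type FRET substrate is then applied for 2 hr at room temperature.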
In assay [16] the target is Thyrotropin-releasing hormone receptor (Homo sapiens) (UniProt P34981). The assay is described as follows: qHTS assay to identify small molecule antagonists of the thyrotropin-releasing hormone receptor (TRHR) signaling pathway (AID 1346877; active = well fitted inhibition curve with a large enough effect in the repeat runs, not every such curve was filed as active; note: series mostly up to about 51 µM). In a few lines:
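Following an 18 h incubation at 37 °C and a 2 h calcium dye load, TRHR-HEK293 cells were exposed to compound (5 min, room temperature) and challenged with TRH, 1 nM final.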

A short description of assay [17]: qHTS assay to identify small molecule agonists of the progesterone receptor (PR) signaling pathway - cell viability counter screen (AID 1346799; calls by dose curve; note: nearly all actives have a fitted effect of over 45% in size; note: potency is the fitted concentration of half-maximal effect). In a few lines:
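In parallel with the beta-lactamase readout, cytotoxicity toward PR-UAS-bla HEK293T cells was measured by CellTiter-Glo luminescence following 16 hr compound incubation in 2% charcoal-stripped FBS medium.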

Assay [18] addresses Estrogen receptor beta (Homo sapiens) (UniProt Q92731). The assay is described as follows: qHTS assay to identify small molecule antagonists of the estrogen receptor beta (ER-beta) signaling pathway (AID 1259378; active = well fitted inhibition curve with a large enough effect in the signal ratio in the repeat runs, not every such curve was filed as active; the % refers to the signal ratio). In a few lines:
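ER-beta-UAS-bla HEK293T (GripTite) cells in 2% charcoal-stripped FBS medium were preincubated 6 hr at 37C, dosed with compound, then stimulated with 1 nM E2 (final) for 16 hr; beta-lactamase reporter read by B/G FRET fluorescence after 2 hr substrate loading.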

The structures appear in SMILES notation. Unmarked numbers belong to inactive results. Inconclusive results are not listed. Active and inactive are the calls of the source. Unless noted, calls come from the whole dose curve; as a rule, active = well fitted curve in the direction sought with a large enough effect in the repeat runs; inconclusive = weak or mixed curves; inactive = no such curve, though single readings can be large; an effect the other way counts as inactive or inconclusive.

Chain of Androgen receptor (Homo sapiens) (P10275 whole entry, looked up): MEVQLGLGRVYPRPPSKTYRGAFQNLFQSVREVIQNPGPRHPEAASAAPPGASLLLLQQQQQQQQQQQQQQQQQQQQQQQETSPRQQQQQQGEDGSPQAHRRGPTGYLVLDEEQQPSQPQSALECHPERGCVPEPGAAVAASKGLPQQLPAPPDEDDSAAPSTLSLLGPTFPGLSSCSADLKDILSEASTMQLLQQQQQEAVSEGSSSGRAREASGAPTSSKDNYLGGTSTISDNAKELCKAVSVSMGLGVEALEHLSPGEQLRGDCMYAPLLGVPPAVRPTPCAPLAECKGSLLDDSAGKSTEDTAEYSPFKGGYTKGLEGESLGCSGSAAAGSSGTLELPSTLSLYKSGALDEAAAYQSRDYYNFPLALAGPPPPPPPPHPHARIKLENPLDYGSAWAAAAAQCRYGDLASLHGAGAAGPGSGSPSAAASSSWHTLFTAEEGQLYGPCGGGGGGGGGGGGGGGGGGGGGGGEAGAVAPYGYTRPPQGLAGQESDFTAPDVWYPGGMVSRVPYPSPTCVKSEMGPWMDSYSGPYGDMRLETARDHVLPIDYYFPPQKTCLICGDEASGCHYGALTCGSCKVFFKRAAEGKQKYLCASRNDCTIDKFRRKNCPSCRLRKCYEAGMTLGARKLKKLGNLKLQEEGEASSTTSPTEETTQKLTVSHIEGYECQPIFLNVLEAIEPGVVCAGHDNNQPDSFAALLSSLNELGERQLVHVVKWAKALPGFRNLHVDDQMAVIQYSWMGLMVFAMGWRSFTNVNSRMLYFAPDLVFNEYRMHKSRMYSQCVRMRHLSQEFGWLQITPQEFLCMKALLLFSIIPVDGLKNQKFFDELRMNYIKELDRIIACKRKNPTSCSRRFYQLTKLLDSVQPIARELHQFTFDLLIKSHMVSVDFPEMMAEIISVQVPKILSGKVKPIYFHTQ
Chain of Thyrotropin receptor (Homo sapiens) (P16473 whole entry, looked up): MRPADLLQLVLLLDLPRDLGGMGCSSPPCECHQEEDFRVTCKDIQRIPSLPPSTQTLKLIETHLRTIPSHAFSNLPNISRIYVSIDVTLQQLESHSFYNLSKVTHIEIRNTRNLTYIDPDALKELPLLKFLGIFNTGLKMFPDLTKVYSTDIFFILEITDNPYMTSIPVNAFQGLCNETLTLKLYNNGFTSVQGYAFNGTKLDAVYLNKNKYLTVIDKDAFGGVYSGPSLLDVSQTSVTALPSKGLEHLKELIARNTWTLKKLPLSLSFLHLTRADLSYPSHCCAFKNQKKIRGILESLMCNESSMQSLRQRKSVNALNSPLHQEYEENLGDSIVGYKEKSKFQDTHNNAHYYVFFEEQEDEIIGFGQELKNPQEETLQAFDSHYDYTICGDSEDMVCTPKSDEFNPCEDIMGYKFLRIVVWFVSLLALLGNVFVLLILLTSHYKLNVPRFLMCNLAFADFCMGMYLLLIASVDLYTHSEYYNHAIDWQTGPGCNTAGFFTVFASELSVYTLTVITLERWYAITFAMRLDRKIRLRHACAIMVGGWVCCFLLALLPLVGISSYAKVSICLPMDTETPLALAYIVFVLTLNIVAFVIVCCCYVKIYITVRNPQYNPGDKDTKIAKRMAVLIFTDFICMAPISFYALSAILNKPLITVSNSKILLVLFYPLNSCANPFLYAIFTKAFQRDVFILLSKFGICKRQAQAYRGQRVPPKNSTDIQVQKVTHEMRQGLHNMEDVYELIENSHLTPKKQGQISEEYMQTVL
Chain of Progesterone receptor (Homo sapiens) (P06401 whole entry, looked up): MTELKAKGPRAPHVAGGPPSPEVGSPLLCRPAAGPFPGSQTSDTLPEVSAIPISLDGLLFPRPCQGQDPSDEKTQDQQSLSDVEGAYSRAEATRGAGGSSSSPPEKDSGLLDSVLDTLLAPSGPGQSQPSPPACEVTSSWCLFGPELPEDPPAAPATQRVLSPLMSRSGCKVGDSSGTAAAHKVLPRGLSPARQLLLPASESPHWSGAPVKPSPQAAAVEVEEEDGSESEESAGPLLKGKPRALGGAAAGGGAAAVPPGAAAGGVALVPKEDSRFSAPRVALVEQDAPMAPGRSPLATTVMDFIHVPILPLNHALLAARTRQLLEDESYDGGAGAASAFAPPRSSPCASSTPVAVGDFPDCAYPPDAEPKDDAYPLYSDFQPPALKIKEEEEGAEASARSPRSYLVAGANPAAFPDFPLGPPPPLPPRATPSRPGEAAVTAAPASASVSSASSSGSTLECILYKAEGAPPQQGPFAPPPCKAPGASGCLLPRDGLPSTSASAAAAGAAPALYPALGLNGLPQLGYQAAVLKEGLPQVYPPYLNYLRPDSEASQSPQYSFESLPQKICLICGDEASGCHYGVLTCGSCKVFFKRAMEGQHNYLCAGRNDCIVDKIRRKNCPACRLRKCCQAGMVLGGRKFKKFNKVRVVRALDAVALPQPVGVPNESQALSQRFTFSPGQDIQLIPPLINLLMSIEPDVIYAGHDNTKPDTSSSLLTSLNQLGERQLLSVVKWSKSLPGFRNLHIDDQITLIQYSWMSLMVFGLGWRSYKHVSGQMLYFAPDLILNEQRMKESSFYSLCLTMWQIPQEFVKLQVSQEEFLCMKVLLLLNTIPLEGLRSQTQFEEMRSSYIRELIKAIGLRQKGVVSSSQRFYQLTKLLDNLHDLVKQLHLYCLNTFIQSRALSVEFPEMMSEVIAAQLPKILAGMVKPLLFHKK
Chain of Estrogen receptor (Homo sapiens) (P03372 whole entry, looked up): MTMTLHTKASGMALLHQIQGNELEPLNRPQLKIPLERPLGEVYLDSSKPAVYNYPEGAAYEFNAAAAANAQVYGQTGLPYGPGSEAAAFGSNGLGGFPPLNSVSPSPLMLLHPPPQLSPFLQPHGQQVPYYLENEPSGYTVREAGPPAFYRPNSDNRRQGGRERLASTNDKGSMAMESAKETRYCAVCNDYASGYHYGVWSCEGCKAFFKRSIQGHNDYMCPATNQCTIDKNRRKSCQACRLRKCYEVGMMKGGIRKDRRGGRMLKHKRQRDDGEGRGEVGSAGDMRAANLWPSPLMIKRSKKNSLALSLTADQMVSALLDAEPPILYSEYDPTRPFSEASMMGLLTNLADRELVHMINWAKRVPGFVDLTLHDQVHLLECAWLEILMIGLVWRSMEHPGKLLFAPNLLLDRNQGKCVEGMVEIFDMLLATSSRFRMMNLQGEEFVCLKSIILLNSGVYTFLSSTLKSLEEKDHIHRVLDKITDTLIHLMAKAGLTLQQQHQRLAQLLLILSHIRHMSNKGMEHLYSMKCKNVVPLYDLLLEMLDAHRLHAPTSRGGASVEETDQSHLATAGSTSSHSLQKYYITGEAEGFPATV
Chain of Thyrotropin-releasing hormone receptor (Homo sapiens) (P34981 whole entry, looked up): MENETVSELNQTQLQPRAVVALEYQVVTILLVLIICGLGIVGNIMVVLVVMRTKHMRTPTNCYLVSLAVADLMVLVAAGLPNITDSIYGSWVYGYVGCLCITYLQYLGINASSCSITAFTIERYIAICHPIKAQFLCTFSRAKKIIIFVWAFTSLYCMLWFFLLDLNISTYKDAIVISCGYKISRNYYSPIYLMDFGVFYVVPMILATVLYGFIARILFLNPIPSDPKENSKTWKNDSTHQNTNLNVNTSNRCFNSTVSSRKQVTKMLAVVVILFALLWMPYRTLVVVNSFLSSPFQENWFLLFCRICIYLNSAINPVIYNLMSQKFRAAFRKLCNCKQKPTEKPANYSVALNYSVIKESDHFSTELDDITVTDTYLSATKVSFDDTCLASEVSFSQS
Chain of Estrogen receptor beta (Homo sapiens) (Q92731 whole entry, looked up): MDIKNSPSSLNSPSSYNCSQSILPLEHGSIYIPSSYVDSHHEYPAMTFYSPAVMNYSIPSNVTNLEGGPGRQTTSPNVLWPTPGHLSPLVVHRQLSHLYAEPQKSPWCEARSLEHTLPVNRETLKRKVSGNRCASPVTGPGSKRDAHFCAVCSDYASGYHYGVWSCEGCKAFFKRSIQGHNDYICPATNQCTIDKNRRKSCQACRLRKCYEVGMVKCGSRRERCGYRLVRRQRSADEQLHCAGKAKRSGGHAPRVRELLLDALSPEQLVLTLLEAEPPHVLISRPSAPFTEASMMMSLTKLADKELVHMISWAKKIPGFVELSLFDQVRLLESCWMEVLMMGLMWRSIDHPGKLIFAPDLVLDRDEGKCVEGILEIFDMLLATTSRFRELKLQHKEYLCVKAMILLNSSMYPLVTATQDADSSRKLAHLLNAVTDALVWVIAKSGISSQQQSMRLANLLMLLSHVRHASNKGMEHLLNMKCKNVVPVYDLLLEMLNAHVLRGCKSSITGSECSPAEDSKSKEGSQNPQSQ

For `O=C(CCN1CCN(CCO)CC1)N1c2ccccc2Sc2ccc(C(F)(F)F)cc21`, the compound was called inactive in [1], in assay [5], in assay [6], in [7], in assay [8] and in [13]. Also, the result in assay [14], in assay [15] and in assay [16] was inactive. Also, the Potency entry in assay [2], in [3], in assay [4], in assay [9], in assay [10] and in assay [11] was “inactive” throughout. In addition, in assay [12], the Potency result is “inactive”.
As to `CC(C)CC(C)CC(C)CC(C)COC(=O)c1ccccc1C(=O)OCC(C)CC(C)CC(C)CC(C)C` (stereo unspecified), the outcome in [1], in assay [5], in assay [7], in [8], in assay [13] and in [14] was inactive. The compound was classed as inactive in assay [15] and in [16]. For the same compound, the Potency result in [3], in assay [10], in [11], in [12] and in [17] was “inactive” in each case.
For the compound `C=C(C)C(=O)OCCN(CC)CC`, the outcome in [1], in [5], in assay [7], in assay [8], in [13] and in assay [14] was inactive. Besides, the compound was classed as inactive in assay [15] and in [16]. The Potency result in [3], in assay [4], in assay [10], in assay [11], in [12] and in assay [17] was “inactive” throughout.
Turning to `COc1ccc2c(c1OC)C(=O)O[C@@H]2[C@H]1c2c(cc3c(c2OC)OCO3)CCN1C`, the outcome in [1], in assay [5], in [7], in assay [8], in assay [13] and in assay [14] was inactive. Also, the compound was called inactive in [15] and in [16]. The Potency result in [3], in assay [10], in assay [11], in assay [12] and in assay [17] was “inactive” in each case.
With `COc1ccc2nc(SCc3ncc(C)c(OC)c3C)[nH]c2c1`, the outcome in assay [1], in assay [5], in [6], in assay [7], in [8] and in [13] was inactive. Also, the compound was called inactive in assay [14] and in assay [15]. Moreover, the Potency result in assay [2], in assay [4], in assay [9], in assay [10], in [12] and in assay [17] was “inactive” throughout.
On to `On1nnc2ccccc21`, for which the outcome in assay [1], in assay [6], in assay [7], in [8], in assay [13] and in assay [14] was inactive. Moreover, the compound was classed as inactive in [15]. The Potency entry in assay [2], in assay [10] and in assay [11] was “inactive” in each case. Further, the Potency is 1.54 µM (active) in [3] and 1.37 µM (active) in assay [17].
For `O=C(OCC(O)CO)c1ccccc1Nc1ccnc2c(C(F)(F)F)cccc12` (stereo unspecified), the compound was classed as inactive in [1], in assay [6], in [7], in assay [13], in assay [14] and in assay [15]. Moreover, the call in assay [16] was inactive. The Potency entry in [2], in assay [4] and in assay [9] was “inactive” in each case. The Potency in assay [11] is 29.8 µM (active).
For `COCCOC(=O)C1=C(C)NC(C)=C(C(=O)OC(C)C)C1c1cccc([N+](=O)[O-])c1` (stereo unspecified), the outcome in [1], in [6], in [7], in assay [8], in [13] and in assay [14] was inactive. Besides, the outcome in assay [15] and in assay [16] was inactive. Moreover, the Potency result in assay [2], in assay [3], in assay [9] and in assay [12] was “inactive” in each case. Also, the Potency in [11] was 10.6 µM (active).
As for `COc1ccc(C2CNC(=O)C2)cc1OC1CCCC1` (stereo unspecified), the result in assay [1], in assay [18], in [5], in assay [7], in [8] and in assay [13] was inactive. The result in assay [14], in assay [15] and in assay [16] was inactive. In addition, the Potency result in [2], in assay [3], in [9], in assay [10], in assay [11] and in [12] was “inactive” each time.
Take `BrCCCCCBr`: the result in [1], in [18], in assay [6], in [7], in assay [13] and in assay [14] was inactive. Further, the compound was classed as inactive in assay [15] and in [16]. Further, the Potency entry in assay [2], in assay [3], in assay [9], in [10], in [11] and in [12] was “inactive” throughout. Besides, the Potency entry in assay [17] is “inactive”.
